From PubChem BioAssay (NCI) come the findings set out here.

Values joined by “and” are separate entries in the source; they are usually repeats but may differ in a detail not shown here. Equal values may be shown once. Compounds without any hit were thinned out: in the full panel of roughly 83,000, 20% have a hit.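 Testing used 96-well plates and a 48-hour single-concentration exposure. Example: -40 means 40% of the starting cells died.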 Active and inactive are the calls of the source. The calls were made as follows: active = growth percent below 10; inactive = the rest.

Test systems include NCI-H23 lung; NCI-H226 lung; NCI-H322M lung; HOP-62 NSCLC; NCI-H460 lung; HOP-92 NSCLC; NCI-H522 lung; A549/ATCC NSCLC; 786-0 renal; COLO 205 colon.
What all share (test): NCI-60 one-dose screen, 48 h (100 = growth as untreated, 0 = no growth, -100 = all killed)
What all share (settings): 10 µM unless noted

With `CCC/C(=N/NC(N)=O)c1ccco1`, the growth in the assay on NCI-H23 lung is 99.1% (inactive); in the assay on NCI-H226 lung, 96.1% (inactive); in the assay with NCI-H322M lung it was 96.5% (inactive); with HOP-62 NSCLC, 79.7% (inactive); with NCI-H460 lung, 104% (inactive); with HOP-92 NSCLC it was 82.7% (inactive). For the same molecule, the growth is 76.3% (inactive) in the assay on NCI-H522 lung, 93.4% (inactive) in the assay with A549/ATCC NSCLC, 89.7% (inactive) in the assay with 786-0 renal and 107% (inactive) in the assay with COLO 205 colon.

With `COc1ccc(CCl)c(C)c1OC`, the growth in the assay on NCI-H23 lung was 96.2% (inactive); in the assay on NCI-H226 lung it was 95.8% (inactive); with NCI-H322M lung, 95.8% (inactive); with HOP-62 NSCLC it was 104% (inactive); in the assay on NCI-H460 lung, 103% (inactive); with HOP-92 NSCLC it was 86.1% (inactive). Also, the growth with NCI-H522 lung was 99.8% (inactive); with A549/ATCC NSCLC it was 102% (inactive); in the assay with 786-0 renal it was 106% (inactive); in the assay with COLO 205 colon, 109% (inactive).

On to `CC1=CC(=O)c2cccc(NC3=NCCO3)c21`, for which the growth in the assay on NCI-H23 lung was 100% (inactive); in the assay with NCI-H226 lung it was 94.2% (inactive); in the assay on NCI-H322M lung it was 99.4% (inactive); in the assay on HOP-62 NSCLC, 84.9% (inactive); in the assay with NCI-H460 lung, 107% (inactive); in the assay with HOP-92 NSCLC, 77.6% (inactive). Besides, the growth in the assay on NCI-H522 lung was 87.8% (inactive); in the assay on A549/ATCC NSCLC it was 92.3% (inactive); in the assay on 786-0 renal, 91.9% (inactive); with COLO 205 colon it was 102% (inactive).

For `CNc1ccc(Cl)cc1S(=O)(=O)c1ccccc1[N+](=O)[O-]`, the growth with NCI-H23 lung is 87.9% (inactive) and 98.3% (inactive); in the assay on NCI-H226 lung, 114% (inactive) and 103% (inactive); with NCI-H322M lung it was 89.1% (inactive) and 91% (inactive); with HOP-62 NSCLC, 147% (inactive) and 94.8% (inactive); with NCI-H460 lung, 107% (inactive) and 108% (inactive); with HOP-92 NSCLC, 93% (inactive) and 100% (inactive). Besides, the growth is 78.3% (inactive) and 75% (inactive) in the assay with NCI-H522 lung; 23.3% (inactive) and 94.4% (inactive) in the assay on A549/ATCC NSCLC; 116% (inactive) and 100% (inactive) with 786-0 renal; 117% (inactive) in the assay on COLO 205 colon.

For the molecule `CC1(CO)CCCC1NCCNC1CCCC1(C)CO` (stereo not given), the growth is 109% (inactive) and 107% (inactive) in the assay on NCI-H23 lung; 99.5% (inactive) and 102% (inactive) in the assay with NCI-H226 lung; 139% (inactive) and 98.2% (inactive) in the assay on NCI-H322M lung; 109% (inactive) and 100% (inactive) in the assay on HOP-62 NSCLC; 104% (inactive) and 112% (inactive) in the assay on NCI-H460 lung; 82.8% (inactive) and 101% (inactive) in the assay on HOP-92 NSCLC. Further, the growth was 94.3% (inactive) with NCI-H522 lung; 105% (inactive) and 104% (inactive) in the assay on A549/ATCC NSCLC; 101% (inactive) and 102% (inactive) in the assay on 786-0 renal; 114% (inactive) and 103% (inactive) in the assay with COLO 205 colon.

Regarding `CC(C)(C)C1=CC(=O)C(C(C)(C)C)=CC1=O`, the growth with NCI-H23 lung was 84.3% (inactive) and 103% (inactive); in the assay with NCI-H226 lung, 90.3% (inactive) and 102% (inactive); in the assay on NCI-H322M lung, 104% (inactive) and 102% (inactive); with HOP-62 NSCLC, 90.2% (inactive) and 97.8% (inactive); in the assay with NCI-H460 lung, 99.7% (inactive); in the assay on HOP-92 NSCLC it was 83.8% (inactive) and 100% (inactive). Besides, the growth with NCI-H522 lung was 82.5% (inactive) and 88.9% (inactive); in the assay on A549/ATCC NSCLC, 98.5% (inactive) and 91% (inactive); in the assay with 786-0 renal it was 93.3% (inactive) and 105% (inactive); with COLO 205 colon it was 116% (inactive).

Regarding `CC(C)=NOC(C)C(=O)O` (stereo not given), the growth with NCI-H23 lung is 108% (inactive); with NCI-H226 lung, 104% (inactive); in the assay on NCI-H322M lung, 118% (inactive); in the assay with HOP-62 NSCLC, 110% (inactive); in the assay with NCI-H460 lung, 107% (inactive); in the assay with HOP-92 NSCLC it was 73% (inactive). The growth is 111% (inactive) in the assay on NCI-H522 lung, 98.8% (inactive) with A549/ATCC NSCLC, 97.8% (inactive) in the assay on 786-0 renal and 111% (inactive) in the assay on COLO 205 colon.

On to `Cc1cc(NC(=O)NC(=O)c2ccccc2N(C)C)ccc1Oc1ncc(Br)cn1`, for which the growth in the assay on NCI-H23 lung is 19.3% (inactive) and 24.7% (inactive); in the assay with NCI-H226 lung, 55.6% (inactive) and 66.4% (inactive); with NCI-H322M lung, 44.4% (inactive) and 66.2% (inactive); in the assay with HOP-62 NSCLC it was 37.7% (inactive); in the assay on NCI-H460 lung, 8.31% (active) and 10.8% (inactive); in the assay with HOP-92 NSCLC, 57.5% (inactive). The growth with NCI-H522 lung was -22.2% (active) and 15.1% (inactive); with A549/ATCC NSCLC, 43.9% (inactive) and 33.7% (inactive); in the assay on 786-0 renal it was 27.9% (inactive) and 31.4% (inactive); in the assay on COLO 205 colon, 14.2% (inactive).

On to `Cc1cccc(Cl)c1N`, for which the growth was 99.6% (inactive) in the assay on NCI-H23 lung; 118% (inactive) in the assay with NCI-H226 lung; 127% (inactive) with NCI-H322M lung; 104% (inactive) in the assay with HOP-62 NSCLC; 107% (inactive) in the assay on NCI-H460 lung; 94.1% (inactive) in the assay with HOP-92 NSCLC. For the same molecule, the growth with NCI-H522 lung was 105% (inactive); in the assay on A549/ATCC NSCLC, 96.4% (inactive); in the assay with 786-0 renal, 113% (inactive); with COLO 205 colon it was 119% (inactive).

For the molecule `CC(=O)c1cc2ccccc2o1`, the growth with NCI-H23 lung is 97.9% (inactive); with NCI-H226 lung, 107% (inactive); in the assay on NCI-H322M lung it was 110% (inactive); in the assay with HOP-62 NSCLC it was 99.7% (inactive); in the assay on NCI-H460 lung, 108% (inactive); in the assay with HOP-92 NSCLC, 106% (inactive). Moreover, the growth is 84.1% (inactive) with NCI-H522 lung, 104% (inactive) in the assay with A549/ATCC NSCLC, 94.1% (inactive) in the assay on 786-0 renal and 114% (inactive) with COLO 205 colon.

With `C/C(=C\c1ccccc1)C(O)C(=O)c1nc2ccc([N+](=O)[O-])cc2[nH]c1=O` (stereo not given), the growth in the assay on NCI-H23 lung was 104% (inactive); in the assay on NCI-H226 lung it was 88% (inactive); in the assay with NCI-H322M lung it was 90.3% (inactive); with HOP-62 NSCLC it was 81.4% (inactive); in the assay on NCI-H460 lung, 94.7% (inactive); in the assay on HOP-92 NSCLC, 78.9% (inactive). The growth with NCI-H522 lung is 48.1% (inactive); with A549/ATCC NSCLC, 85.7% (inactive); in the assay on 786-0 renal, 101% (inactive); in the assay on COLO 205 colon, 111% (inactive).
